Screening results as filed in PubChem.
Most compounds without a hit are left out; they make up all but 27% or so of the library.
sEH inhibitor: soluble epoxide hydrolase inhibitors, primary screen, biochemical, human sEH; actives 0.34% (n = 91,000); recombinant human sEH enzymatic activity assay; AID 707, 2007; inhibition, % at 2 µM; in the data active means inhibition above about 80%
CYP2C9 activ: human CYP2C9 activators, primary screen, biochemical, luminescence; Cytochrome P450 2C9 (Homo sapiens), P11712; recombinant CYP2C9, luciferin-H conversion; stronger effect = higher value; factor 1 = untreated enzyme, 0 = blocked; activation factor at 5 µM; actives 1.4% (n = 96,000); AID 1024, 2008;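 active means activation factor of 2 or more for CYP2C9 at a 5 µM dose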;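 further: 0 = sulfaphenazole-blocked wells and 1 = vehicle-only wells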
Target sequence (P11712 whole entry, looked up): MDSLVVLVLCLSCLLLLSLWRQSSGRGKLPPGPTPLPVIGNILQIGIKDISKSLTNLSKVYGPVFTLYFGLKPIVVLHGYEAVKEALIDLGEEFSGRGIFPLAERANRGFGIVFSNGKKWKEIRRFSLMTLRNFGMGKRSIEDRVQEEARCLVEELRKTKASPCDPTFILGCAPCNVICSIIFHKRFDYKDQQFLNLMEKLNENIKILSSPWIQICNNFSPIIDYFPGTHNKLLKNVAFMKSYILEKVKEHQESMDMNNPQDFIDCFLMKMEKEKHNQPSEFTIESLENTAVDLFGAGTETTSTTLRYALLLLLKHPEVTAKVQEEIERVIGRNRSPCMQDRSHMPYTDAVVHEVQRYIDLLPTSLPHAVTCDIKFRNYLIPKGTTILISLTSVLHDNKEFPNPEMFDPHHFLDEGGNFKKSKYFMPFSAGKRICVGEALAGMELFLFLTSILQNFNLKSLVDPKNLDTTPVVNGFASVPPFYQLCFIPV
CYP2C19 inhib: blockers of cytochrome P450 2C19 activity – biochemical, luminescence, ADME assay, primary screen. actives 21% (n = 96,000). CYP2C19 Supersomes, luciferin-H EGE luminescence, 30 min. P33261. AID 778, 2007. inhibition, % at 5 µM;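 active means CYP2C19 inhibition above a set limit at 5 µM in the primary screen, cut at about 50% in these data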;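 further: plate controls were negative control wells for no effect and 2.5 mM tranylcypromine positive control for full effect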
CYP2C9 inh: blockers of cytochrome P450 2C9 activity – biochemical, luminescence, ADME assay, primary screen; AID 777, 2007; CYP2C9 Supersomes, luciferin-H conversion; inhibition, % at 5 µM; actives 20% (n = 96,000);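 active means blocking of liver enzyme CYP2C9 beyond about 50% at 5 µM, limit read from the data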
CYP2C19 act: human CYP2C19 activators, primary screen, biochemical, luminescence; recombinant CYP2C19, luciferin-H EGE luminescence; stronger effect = higher value; 0 = fully inhibited enzyme, 1 = untreated enzyme; activation factor at 5 µM; 96,000 tested, under 10 active; Cytochrome P450 2C19 (Homo sapiens), P33261;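 active means activation factor of at least 2 at 5 µM in the primary screen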;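 further: 0 = wells with 2.5 mM tranylcypromine and 1 = vehicle-only wells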
sEH act: soluble epoxide hydrolase activators, primary screen, biochemical, human sEH; activation, % at 2 µM; AID 717, 2007; purified human sEH enzymatic activity, activator screen; actives 0.04% (n = 91,000); in the data active means activation above about 37%
The depositor's hits bear a star; x = no result shown.

SMILES	sEH inhibitor	CYP2C9 activ	CYP2C19 inhib	CYP2C9 inh	CYP2C19 act	sEH act
Cc1cc(NCc2ccccc2)nc(-c2ccccc2O)n1	x	0.3	30	65*	0.7	x
CCC(C)N(CCNC(=O)CC1Oc2ccc(C)cc2NC1=O)C1CCCCC1 (configuration not stated)	x	1	8	3	0.9	x
O=C(Oc1ccccc1N1C(=O)C2CCCCC2C1=O)c1ccc(Cl)cc1 (configuration not stated)	-12	1.3	15	-33	0.8	15
CC(C)c1nnc(NC(=O)CSc2nc3ccccc3s2)s1	15	0.6	-3	43	1	-15
CC(=O)Nc1cccc(S(=O)(=O)N2CCCCCC2)c1	-9	2.5*	75*	-148	0.2	12
COc1ccc(CC(=O)OCC(=O)Nc2ncc(Cl)cc2Cl)cc1OC	10	0.8	51*	16	0.5	-10
CC(C)c1nc2ccccn2c1NC1CCCCC1	-8	1	8	-4	0.9	6
Cc1cc2c(ncn2Cc2ccccc2)c(NS(C)(=O)=O)c1C	-3	0.6	54*	35	0.5	5
Cc1sc(NC(=O)c2ccccc2)c(C(=O)NC(C)C)c1C	2	0.5	5	53*	0.9	-3
Cc1cc(C)n(CC(O)Cn2c(C)c(C)c3ccccc32)n1 (configuration not stated)	7	0.3	32	71*	0.7	-7
Cc1ccc2cccc(Oc3cnccn3)c2n1	12	1.1	-2	-5	1	-12
O=C(CSc1ccc2ccccc2c1)Nc1ccncc1	15	0	97*	95*	0	-13
COc1ccc(OC)c(-n2c(N)c(C(=O)NCC3CCCO3)c3nc4ccccc4nc32)c1 (configuration not stated)	0	0.8	22	16	0.8	-1
CCc1nc(C)cn1S(=O)(=O)c1cc(Br)c(C)cc1OC	8	0.4	61*	58*	0.4	-6
CSc1ccc(/C=C/C(=O)c2ccc(NC(=O)C(C)C)cc2)cc1	-12	0.8	16	20	0.8	13
CC(C)Cn1c(SCC(=O)N2CCN(S(=O)(=O)c3ccccc3)CC2)nc2ccccc21	-2	0.2	80*	78*	0.2	2
CN(C)CCNc1oc(COc2cccc(Cl)c2)nc1C#N	-4	1.3	-12	-28	1.1	2
Cc1cccc(NC(=S)N2N=CCC2c2ccccc2)c1 (configuration not stated)	-10	1	30	2	0.7	10
CC(C)c1ccc(C2C3CSCC=C3C(C#N)=C(N)C2(C#N)C#N)cc1 (configuration not stated)	3	0	67*	100*	0.3	-4
Cn1cccc1C(=O)C(=O)Nc1ccccc1	-5	1.3	49	-26	0.5	11
O=C(NCc1ccccc1)C12CN(Cc3ccccc3)CC1C(c1cccc([N+](=O)[O-])c1)=NO2 (configuration not stated)	-6	0.6	74*	38	0.3	13
Cc1c(OCc2nn[nH]n2)ccc2c(-c3ccccc3)cc(=O)oc12	-8	0	95*	98*	0	8
COC(=O)c1ccc(Oc2cc(C)nc(SC)n2)cc1	3	0.3	86*	72*	0.1	-3
CC(=NCc1ccco1)c1c(O)n(C2CCCCC2)c(=O)[nH]c1=O	19	0.4	97*	55*	0	-18
Cc1ccccc1C(=O)N1CCN(c2ccccn2)CC1	9	x	x	x	x	-6
SMILES	sEH inhibitor	CYP2C9 activ	CYP2C19 inhib	CYP2C9 inh	CYP2C19 act	sEH act
O=C1NC2(Nc3ccccc31)C(=O)Nc1ccccc12 (configuration not stated)	7	0.9	-3	9	1	-6
CN(c1cc(=O)n2ccccc2n1)C1CCCCC1	12	0.8	50	16	0.5	-9
COc1ccc(-c2cn3c(C)c(C(=O)Nc4cccc(NC(C)=O)c4)sc3n2)cc1	-5	1.1	59*	-8	0.4	3
CC(C)(C)c1ccc(/C([O-])=C(/C(=S)NCc2ccco2)[n+]2ccccc2)cc1	0	0.7	2	26	1	1
O=C(/C=C\NCC(=O)c1ccccc1)c1ccc(F)cc1	8	1.1	56*	-5	0.4	-6
CS(=O)(=O)Nc1ccccc1C(=O)Nc1ccccc1Cl	-12	x	x	x	x	12
COc1ccc(C(=O)N=c2sc3c(C)ccc(OC)c3n2C)cc1	x	0.5	30	53*	0.7	x
Cc1c(Cl)cccc1-n1nnnc1-c1cccs1	x	0.7	96*	26	0	x
Cc1cc(Cl)ccc1OCCCC(=O)N1CCOCC1	-21	1.8	98*	-79	0	19
CC(=O)N1c2ccccc2C(C)(c2ccccc2)CC1(C)C (configuration not stated)	-3	0.5	64*	54*	0.4	6
CCOC(=O)N1CCN(C(=O)CN(Cc2ccc(Cl)cc2)S(=O)(=O)c2ccc(C)cc2)CC1	-18	0.1	96*	90*	0	14
O=C(Nc1cnn(Cc2ccc(Cl)cc2)c1)c1cnccn1	-15	0.4	42	62*	0.6	15
CC(C)(C)NS(=O)(=O)c1ccc(CCC(=O)Nc2ccc3c(c2)OCO3)cc1	7	0.1	58*	94*	0.4	-7
CNc1cc(C(F)(F)F)nc(-c2ccccn2)n1	-8	0.8	3	25	1	8
Cc1noc(C)c1S(=O)(=O)NCc1ccc2c(c1)OCO2	10	0	93*	98*	0.1	-6
COc1ccc(OC)c(NC(=O)CSc2nnc(C3CCCCC3)n2-c2ccccc2)c1	0	x	x	x	x	0
CCOC(=O)N1CCC(Nc2ncnc3c2cnn3-c2ccc(C)cc2C)CC1	-1	0.4	44	58*	0.6	1
Cc1nonc1NC(=O)OC1CCCCC1	3	1	17	3	0.8	-5
Nc1ccnc(C(F)(F)F)c1C(=O)c1ccccc1	2	0.9	-7	7	1.1	-2
CCOC(=O)C1=C(c2ccccc2)NC(SCC(=O)Nc2ccc(C)cc2)=C(C#N)C1c1ccco1 (configuration not stated)	15	0.4	4	65*	1	-10
Cn1nnc2sc3c(c2c1=O)CCCC3	9	0.9	14	7	0.9	-8
